Values joined by “and” are separate entries in the source; they are usually repeats but may differ in a detail not shown here. Equal entries are not always repeated. Screen size: about 5,500 compounds; about 2,000 (36%) were called active. Another 18% or so got no clear call; they are omitted. Rule as the data show it: active = normalized growth mostly below about 0.91 (no sharp cut-off); inconclusive = no clear call, values can overlap the other calls; inactive = mostly above about 0.92. Some of the results follow.
Assay: chemical genetic growth profiling, strain panel (AID 1159580);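 also: tested at 20 µM; growth read once vehicle control cultures reached saturation at 30 °C; 1 = growth at the plate median or of vehicle wells; lower values mean less growth of the strain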
Settings: S. cerevisiae deletion strains, growth OD

Measured: normalized growth

CC(=O)N1CCN(c2ccc(OCC3CO[C@](Cn4ccnc4)(c4ccc(Cl)cc4Cl)O3)cc2)CC1 (stereo partly drawn)
inactive: locus YIL125W, strain kgd1, stronger effect = lower value 0.964
active: locus YAL021C, strain ccr4, stronger effect = lower value 0.196 | locus YAL026C, strain drs2, stronger effect = lower value 0.0754 | locus YAL030W, strain snc1, stronger effect = lower value 0.0875 | locus YBL061C, strain skt5, stronger effect = lower value 0.0954 | locus YBR009C, strain hhf1, stronger effect = lower value 0.0917 | locus YBR021W, strain FUR4, stronger effect = lower value 0.163 | locus YBR023C, strain chs3, stronger effect = lower value 0.0942 | locus YBR171W, strain sec66, stronger effect = lower value 0.162 | locus YBR229C, strain ROT2, stronger effect = lower value 0.124 | locus YBR231C, strain swc5, stronger effect = lower value 0.0937 | locus YBR279W, strain paf1, stronger effect = lower value 0.0988 | locus YCL011C, strain gbp2, stronger effect = lower value 0.0885 | locus YCL016C, strain dcc1, stronger effect = lower value 0.102 | locus YCL029C, strain bik1, stronger effect = lower value 0.087 | locus YCL061C, strain MRC1, stronger effect = lower value 0.0977 | locus YCL069W, strain vba3, stronger effect = lower value 0.0793 | locus YCR088W, strain abp1, stronger effect = lower value 0.111 | locus YDL005C, strain med2, stronger effect = lower value 0.327 | locus YDL035C, strain GPR1, stronger effect = lower value 0.0672 | locus YDL040C, strain nat1, stronger effect = lower value 0.113 | locus YDL074C, strain BRE1, stronger effect = lower value 0.157 | locus YDL101C, strain DUN1, stronger effect = lower value 0.086 | locus YDL134C, strain PPH21, stronger effect = lower value 0.0637 | locus YDL185W, strain tfp1, stronger effect = lower value 0.542 | locus YDL192W, strain arf1, stronger effect = lower value 0.156 | locus YDR001C, strain nth1, stronger effect = lower value 0.105 | locus YDR069C, strain doa4, stronger effect = lower value 0.228 | locus YDR101C, strain arx1, stronger effect = lower value 0.101 | locus YDR137W, strain rgp1, stronger effect = lower value 0.449 | locus YDR150W, strain NUM1, stronger effect = lower value 0.0966 | locus YDR159W, strain sac3, stronger effect = lower value 0.135 | locus YDR162C, strain NBP2, stronger effect = lower value 0.0614 | locus YDR195W, strain ref2 0.254 | locus YDR297W, strain sur2, stronger effect = lower value 0.1 | locus YDR318W, strain mcm21, stronger effect = lower value 0.0866 | locus YDR334W, strain swr1, stronger effect = lower value 0.0914 | locus YDR335W, strain msn5, stronger effect = lower value 0.101 | locus YDR388W, stronger effect = lower value 0.0742 | locus YDR392W, strain spt3, stronger effect = lower value 0.106 | locus YDR502C, strain sam2, stronger effect = lower value 0.0927 | locus YEL003W, strain gim4, stronger effect = lower value 0.0768 | locus YEL037C, strain rad23, stronger effect = lower value 0.129 | locus YEL061C, strain CIN8 (second series), stronger effect = lower value 0.084 | locus YEL061C, strain CIN8, stronger effect = lower value 0.0807 | locus YER015W, strain faa2, stronger effect = lower value 0.0977 | locus YER016W, strain bim1, stronger effect = lower value 0.0966 | locus YER110C, stronger effect = lower value 0.129 | locus YER111C, strain swi4, stronger effect = lower value 0.123 | locus YER155C, strain BEM2 (second series), stronger effect = lower value 0.329 | locus YER155C, strain BEM2, stronger effect = lower value 0.0986 | locus YER167W, strain BCK2, stronger effect = lower value 0.064 | locus YFR010W, strain ubp6, stronger effect = lower value 0.302 | locus YGL078C, strain dbp3, stronger effect = lower value 0.908 | locus YGL086W, strain mad1, stronger effect = lower value 0.0803 | locus YGL167C, strain pmr1, stronger effect = lower value 0.191 | locus YGL173C, strain kem1, stronger effect = lower value 0.226 | locus YGL227W, strain vid30, stronger effect = lower value 0.0914 | locus YGL240W, strain doc1, stronger effect = lower value 0.166 | locus YGL248W, strain PDE1, stronger effect = lower value 0.0653 | locus YGL253W, strain hxk2, stronger effect = lower value 0.0717 | locus YGR078C, strain PAC10, stronger effect = lower value 0.0678 | locus YGR135W, strain pre9, stronger effect = lower value 0.0918 | locus YGR229C, strain SMI1, stronger effect = lower value 0.0729 | locus YGR252W, strain gcn5, stronger effect = lower value 0.213 | locus YHR013C, strain ard1, stronger effect = lower value 0.139 | locus YHR027C, strain rpn1, stronger effect = lower value 0.174 | locus YHR030C, strain SLT2, stronger effect = lower value 0.0646 and 0.118 | locus YHR079C, strain IRE1 (second series), stronger effect = lower value 0.0993 | locus YHR079C, strain IRE1, stronger effect = lower value 0.155 | locus YHR094C, strain hxt1, stronger effect = lower value 0.0943 | locus YHR129C, strain ARP1, stronger effect = lower value 0.0814 | locus YHR142W, strain chs7, stronger effect = lower value 0.0981 | locus YHR200W, strain rpn10, stronger effect = lower value 0.133 | locus YIL066C, strain RNR3, stronger effect = lower value 0.0659 | locus YIL073C, strain SPO22, stronger effect = lower value 0.202 | locus YIR030C, strain dcg1, stronger effect = lower value 0.0973 | locus YJL092W, strain hpr5, stronger effect = lower value 0.093 | locus YJL095W, strain BCK1 (second series), stronger effect = lower value 0.0703 | locus YJL095W, strain BCK1, stronger effect = lower value 0.0666 and 0.127 | locus YJL115W, strain asf1, stronger effect = lower value 0.113 | locus YJL129C, strain trk1, stronger effect = lower value 0.117 | locus YJL134W, strain LCB3, stronger effect = lower value 0.0818 | locus YJL154C, strain vps35, stronger effect = lower value 0.123 | locus YJL164C, strain tpk1, stronger effect = lower value 0.0872 | locus YJL166W, strain qcr8, stronger effect = lower value 0.0816 | locus YJL168C, strain set2, stronger effect = lower value 0.0995 | locus YJL187C, strain SWE1 (second series), stronger effect = lower value 0.0726

— PubChem BioAssay AID1159580 (chemical genetic matrix, 2015)
